Source: PubChem
Rows were chosen to be rich in hits. Some 4.6% of all compounds tested hit in one or more screens of this group.
D1 PAM – potentiators of human D1 dopamine receptor. potentiation, % at 10 µM. hit rate 0.036% among 360,000. HEK293 TREx D1 cells, calcium flux, dopamine EC20 potentiation. AID 504651; in the data active = potentiation above about 30%; also: 0% is about no effect
TRHR agonist-1 – agonists of human TRH receptor | P34981 | TRHR cells, calcium flux fluo-8, FDSS agonist mode | activation, % at 2 µM | hit rate 0.18% among 360,000; also: 0% is about no effect
Target sequence (P34981 whole entry, looked up): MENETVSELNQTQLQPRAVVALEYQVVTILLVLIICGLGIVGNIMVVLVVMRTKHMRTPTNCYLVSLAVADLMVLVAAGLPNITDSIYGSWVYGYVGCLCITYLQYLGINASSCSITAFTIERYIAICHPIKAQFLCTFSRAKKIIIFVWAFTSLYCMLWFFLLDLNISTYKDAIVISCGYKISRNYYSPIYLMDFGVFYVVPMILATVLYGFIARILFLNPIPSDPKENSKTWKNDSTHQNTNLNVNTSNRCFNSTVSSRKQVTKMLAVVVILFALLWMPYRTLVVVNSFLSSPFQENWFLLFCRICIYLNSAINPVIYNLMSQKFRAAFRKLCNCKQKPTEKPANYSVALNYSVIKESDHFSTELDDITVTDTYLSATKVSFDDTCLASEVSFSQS
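TRHR-expressing cells loaded with fluo-8 calcium dye; 23 nL library compound pin-transferred, kinetic FDSS fluorescence (Ex 480/Em 530) recorded about 180 s for agonist-induced calcium release, before a 10 nM TRH EC20 addition for potentiator mode.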
D1 antagonist – antagonists of human D1 dopamine receptor; P21728; HEK293 TREx D1 cells, calcium flux, dopamine EC80; hits give low values; activity change, negative = inhibition, % at 10 µM; hit rate 3.2% among 360,000; AID 504652; in the data active = activity change below about -30%; also: % is scaled to controls: 0 for no effect and ±100 for the full control effect
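Tetracycline-induced HEK293 Trex D1 cells, force-coupled to calcium, dye-loaded; compounds added and read 180 s, then EC80 dopamine added and calcium flux tracked kinetically another 180 s.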
D1 ag – agonists of human D1 dopamine receptor | hit rate 1% among 360,000 | activation, % at 2 µM | P21728 | AID 504660 | HEK293 T-REx D1 cells, calcium flux, agonist mode; also: 0% is about no effect
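Tetracycline-induced HEK293 TREx D1 cells, force-coupled to calcium signalling, were dye-loaded with a no-wash calcium kit. Compound was pin-added after a 10 s baseline. Fluorescence was read kinetically at 1 cycle/s for 180 s, with calcium rises flagged as agonism.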
TRHR enhancer-1 – allosterically enhances the human TRH receptor; enhancement, % at 2 µM; TRHR cells, fluo-8 calcium fluorescence, EC20 TRH enhancement; P34981; hit rate 0.66% among 360,000; in the data active = enhancement above about 30%; also: 0% is about no effect
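Enhancer read-out: after compound pinning and an initial kinetic agonist-mode read, an EC20 of TRH (10 nM final) was injected and fluo-8 calcium signal (Ex 480/Em 530) followed at 1 s/cycle for 100 cycles in TRHR-expressing cells.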
TRHR enhancer-2 – confirmation of human TRH receptor allosteric enhancers; activity change, negative = inhibition, % at 46.1 µM; TRH receptor cell assay, enhancer confirmation qHTS; AID 493076; 970 tested, under 10 active; shares compounds with TRHR enhancer-1; active = well fitted curve in the direction sought with a large enough effect; inconclusive = small, poorly fitted or top-dose-only effect, or another doubt; inactive = no such curve, though single readings can be large; an effect the other way counts as inactive or inconclusive;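 also: compound effect scored on response to added TRH at EC20 of 10 nM; 0% is about no effect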
TRHR agonist-2 – human TRH receptor agonism confirmation; hit rate 8% among 970; shares compounds with TRHR enhancer-1; Potency, µM (highest dose often 46.1 µM), without a hit: at the highest dose activation, actives largely listed as activators; TRHR-expressing cells, agonist activation read-out; active = well fitted curve in the direction sought with a large enough effect; inconclusive = small, poorly fitted or top-dose-only effect, or another doubt; inactive = no such curve, though single readings can be large; an effect the other way counts as inactive or inconclusive; also: potency is read from the fitted curve at half-maximal effect; 0% is about no effect; nearly all actives have a fitted effect of over 75% in size
An asterisk follows results filed as active; ? = inconclusive; / = not tested or not shown; ! = not active in a repeat. Rule as the data show it, unless noted: active = activation above about 30%; inactive = the rest.

SMILES | D1 PAM | TRHR agonist-1 | D1 antagonist | D1 ag | TRHR enhancer-1 | others
CCc1nc(SC)[nH]c(=O)c1C | -1 | -1 | 26 | 1 | 43* | TRHR enhancer-2=-1;TRHR agonist-2=0%
COc1ccc(-c2cn(-c3ccc(C)cc3)c(S(=O)(=O)CC(=O)Nc3ccc(F)cc3)n2)cc1 | -1 | 0 | 12 | 3 | 9
O=C(NNC(=O)c1ccc(NC(=O)c2ccccc2)cc1)Nc1ccccc1 | -3 | 1 | -5 | 9 | -9
CCC(Sc1nc2cc(OC)c(OC)cc2c(=O)n1CCc1ccc(Cl)cc1)C(=O)NCCOC (configuration not stated) | -2 | 0 | -6 | 2 | 0
Cc1ccc(-n2nc3c(=S)[nH]nc(C)c3c2C)cc1 | 1 | 1 | -1 | 2 | 2
COc1ccc(OCc2ccc(-c3nc(C#N)c(N4CCN(c5cccc(Cl)c5)CC4)o3)o2)cc1 | 0 | 1 | 5 | -1 | -3
Cc1ccc(CNC(=O)C(=O)NCC(c2ccco2)S(=O)(=O)c2ccccc2)cc1 (configuration not stated) | 0 | 0 | 2 | 3 | -2
CN(CC(=O)Nc1ccccc1Cl)C(=O)CCSc1ccc(F)cc1 | -5 | 0 | 5 | 20 | 0
COc1ccc(N2C(=O)c3cccc4c(N(C)CCO)ccc(c34)C2=O)cc1 | -3 | 35* | -3 | 49* | -10 | TRHR enhancer-2=-5;TRHR agonist-2=21µM*
COCCNC(=O)c1cc2c(=O)n3cccc(C)c3nc2n1C | 4 | 0 | 1 | 2 | 41* | TRHR enhancer-2=?;TRHR agonist-2=-1%
O=C(Cn1cnc2c(cnn2-c2ccccc2)c1=O)N1CCOCC1 | 4 | 0 | -9 | 3 | 7
Cc1cccc(NC(=O)COc2ccc(Br)cc2/C=N/O)c1 | -6 | -1 | 3 | 9 | 43* | TRHR enhancer-2=-7;TRHR agonist-2=2%
CN(Cc1cnn(C)c1)Cc1nc(-c2ccc(Cl)cc2)no1 | -5 | 1 | 2 | 6 | 0
CCCC1CCC(C(=O)Nn2c(C)nc3ccccc3c2=O)CC1 (configuration not stated) | -4 | 0 | 0 | -1 | 45* | TRHR enhancer-2=-1;TRHR agonist-2=0%
COCCOC(=O)C1=C(C)N(c2ccccc2)C(=O)NC1c1cccc([N+](=O)[O-])c1 (configuration not stated) | -3 | -1 | -7 | 0 | 50* | TRHR enhancer-2=-19;TRHR agonist-2=0%
COc1ccccc1OCCSc1nc2ccccc2c(=O)[nH]1 | -10 | 1 | -41* | 0 | 10
COc1ccc(/C(C)=N/NC(=O)CNC(=O)c2ccco2)cc1 | 3 | 0 | 15 | -1 | 46* | TRHR enhancer-2=-2;TRHR agonist-2=1%
CCC(=O)N1CCc2cc(S(=O)(=O)NCCC(=O)NCc3ccc(F)cc3)ccc21 | -2 | 0 | -20 | 0 | -6
CCCCCCOc1ccc(/C(C)=N/NC2=NCCN2)cc1 | -5 | 0 | 26 | 39* | 4
Cc1ccc(-c2noc(CCCC(=O)N3CCOCC3)n2)cc1 | 1 | 1 | 3 | 1 | -4
COc1cc(NC(=S)NCCc2c[nH]c3ccccc23)c(OC)cc1Cl | -1 | 0 | -7 | 4 | 49* | TRHR enhancer-2=-7;TRHR agonist-2=2%
NS(=O)(=O)c1ccc(NC(=O)CN2CCc3ccccc32)cc1 | 1 | 0 | -7 | 2 | 56* | TRHR enhancer-2=-1;TRHR agonist-2=-1%
CC(C)c1ccc(N2C(=O)CSC23C(=O)N(Cc2ccccc2F)c2ccccc23)cc1 (configuration not stated) | 1 | -1 | 5 | 6 | 2
NC(=O)CSc1nc2cc3c(cc2c(=O)n1CCCCCC(=O)NCc1ccc2c(c1)OCO2)OCO3 | -2 | -1 | 15 | 1 | 16
CCCOc1ccc(-c2cccc(NS(=O)(=O)c3cccs3)c2)nn1 | 1 | -1 | 5 | 0 | 5
SMILES | D1 PAM | TRHR agonist-1 | D1 antagonist | D1 ag | TRHR enhancer-1 | others
Fc1ccc(-c2nc(-c3cccs3)c(-c3cccs3)[nH]2)cc1 | 1 | 1 | -9 | 0 | -7
CCCn1c(=N)n(CC(=O)C(C)(C)C)c2ccccc21 | -9 | -1 | 7 | 9 | 31*
COc1ccc(-n2c(=O)c3c4c(sc3n(Cc3cc(C)ccc3C)c2=O)CN(C(C)=O)CC4)c(OC)c1 | 0 | 2 | 17 | 3 | -10
Cc1nc2nc(NC(=O)C(C)(C)C)[nH]n2c(=O)c1Cc1ccccc1 | 0 | 0 | 3 | -1 | -2
COc1cccc2c1Oc1ncccc1N(C(=O)CCC(=O)NCc1ccc(N(C)C)cc1)C2 | -5 | 1 | -3 | 1 | -15
Cc1ccc(-c2nc3ccccc3o2)cc1NC(=O)Cc1cccs1 | -2 | 2 | -4 | 3 | -12
O=C(Nc1ccc(S(=O)(=O)N2CCCCC2c2cccnc2)cc1)c1ccc(F)cc1 (configuration not stated) | -1 | 0 | -20 | 3 | -3
O=C(Nc1ccccc1)/C(=C/c1ccc2c(c1)OCO2)NC(=O)c1ccco1 | -7 | 0 | 0 | 3 | 52* | TRHR enhancer-2=2;TRHR agonist-2=0%
CCCCOc1ccc(C(=O)NCC(=O)NCCOc2ccccc2OC)cc1 | -2 | 0 | 8 | 1 | 74* | TRHR enhancer-2=11;TRHR agonist-2=5%
CCN(CC)S(=O)(=O)c1nnc(NC(=O)COc2ccc(Cl)cc2)s1 | 0 | 0 | -2 | 2 | -1
COc1ccc(C(Nc2ccccn2)c2ccc3ccc(C)nc3c2O)cc1C (configuration not stated) | -2 | 0 | -7 | 7 | -2
O=C(CN1C(=O)COc2ccc(Cl)cc21)Nc1cccc(C(=O)O)c1 | -2 | 0 | 3 | 1 | 4
CC(C)Oc1ccc(CNC(=O)c2ccc(CS(=O)c3cccc(Cl)c3)o2)cc1 (configuration not stated) | -6 | -1 | -1 | 4 | -3
CC(C)C(=O)Nc1ccccc1C(=O)OCc1cc(=O)n2nc(C3CC3)sc2n1 | 0 | 0 | 12 | -1 | 1
Cc1cc(=O)[nH]c(SCC(=O)N2CCc3ccccc3C2)n1 | 5 | 28 | -2 | 3 | -1 | TRHR enhancer-2=?;TRHR agonist-2=-1%
Cc1ccc(S(=O)(=O)N(C)Cc2ccc(C(=O)N/N=C/c3ccc(OC(F)F)cc3OC(F)F)cc2)cc1 | -4 | 1 | -13 | 4 | 6
COc1ccc(NC(=O)COC(=O)c2ccc(N3CCCC3=O)cc2)cc1OC | -8 | 0 | 12 | 3 | 43* | TRHR enhancer-2=4;TRHR agonist-2=-1%
COc1cccc(C2=NC(C)(C)NC(c3ccccc3O)C2)c1 (configuration not stated) | 4 | 1 | -20 | 2 | 42* | TRHR enhancer-2=0;TRHR agonist-2=0%
CN(C)CCCNc1oc(-c2ccccc2Cl)nc1S(=O)(=O)c1ccc(F)cc1 | -6 | 2 | -15 | 15 | 57* | TRHR enhancer-2=?;TRHR agonist-2=?
